Structures are written as SMILES. Records with an inconclusive call do not appear. The source made the active and inactive calls.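 The calls were made as follows, unless noted: active = viability at or below 10% of carrier control in both of two separate runs; inconclusive = viability at or below 10% in only one of the two runs; inactive = the rest.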

A short description of experiment [1]: SK-BR-3 cell growth inhibitors, pilot screen, 24 h, human (AID 572).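 Also: compound exposure lasted between 18 and 24 h rather than exactly 24 h; 100% = carrier-treated control wells.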 Particulars: SK-BR-3 viability, CellTiter-Glo luminescence, at 10 µM, stronger effect = lower value. A general note: In ATP-based viability assays light output follows the ATP content of the culture.
The nature of experiment [2]: growth inhibitors of H69AR lung tumor, primary screen, human, duplicate replicates (AID 580;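 active = viability at or under a set limit in both replicates, limit being median viability minus 3 SD, cut at about 48% in these data, passing the limit was not always enough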;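 also: 100% = mean luminescence of untreated wells and 0% = no signal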). The note with it: H69AR lung tumor cells viability, ATP luminescence, 72 h; at 10 µM; stronger effect = lower value.
Experiment [3] in a line: reversal of MRP1-mediated doxorubicin resistance, pilot screen, H69AR cells, doxorubicin co-treatment (AID 601;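 active = viability loss from added drug above about 55%, and viability with drug at most 40%, in both replicates, limit read from the data, passing the limit was not always enough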). The note with it: CellTiter-Glo, 72 h, at 10 µM; for differential viability (reversal): stronger effect = higher value.
Experiment [4] in a line: 384-well plate pilot, post-Golgi transport modulator project, inhibition of yeast transport mutant growth (AID 636; in the data active = inhibition above about 31%). The note with it: absorbance 615 nm, about 18 h, stronger effect = higher value.
Experiment [5] in a line: growth suppression of yeast trafficking mutant, preliminary HTS, modulators of trafficking downstream of Golgi apparatus project, 1536-format plate, OD 615 nm (AID 637; in the data active = inhibition above about 30%). Particulars: yeast transport mutant growth, absorbance 615 nm, 18 h; stronger effect = higher value.
A short description of experiment [6]: OD615 S. cerevisiae growth inhibition, permissive medium, pilot counter-assay, permissive growth control for S. cerevisiae lifespan shortening project (AID 705;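 active = growth inhibition above 25% in both replicates, a cutoff set 3 SD above the mean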). The note with it: OD615, 24 h, at 10 µM, stronger effect = higher value.
Experiment [7] can be described thus: Restrictive medium S. cerevisiae growth inhibition, OD615, pilot screen of yeast lifespan reduction project, restrictive growth control (AID 706;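 active = growth inhibition above a set limit, 3 SD over mean compound inhibition, in both replicates, cut at about 43% in these data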;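 also: modified DeaD lifespan yeast strain shifted to restrictive glucose medium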). The note with it: OD615, 48 h, at 10 µM, stronger effect = higher value.
Experiment [8] in a line: viability gain of MRP-1-high H69AR cells under doxorubicin, pilot screen, MRP-1 activator project, CellTiter-Glo, duplicate (AID 807;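 active = viability increase at or above a cutoff of the median across tested compounds plus 3 SD, cut at about 8.5% in these data, passing the limit was not always enough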;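 also: compound pretreatment 18-22 h then 72 h combined with doxorubicin; 0% = doxorubicin alone and 100% = vehicle without doxorubicin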). The note with it: H69AR viability with doxorubicin, CellTiter-Glo luminescence; at 10 µM; stronger effect = higher value.
Experiment [9] is described as follows: growth suppression of beta-catenin knockout HCT116, pilot screen, human colon tumor cells (AID 823;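 active = cell viability at or below a set limit in both duplicate runs, the limit being the all-compound median minus 4 SD, cut at about 23% in these data, passing the limit was not always enough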;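 also: 0% = wells killed by 20 µM Hyamine and 100% = untreated DMSO cell wells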). The note with it: CellTiter-Glo, 60 h, at 10 µM, stronger effect = lower value.
Experiment [10] in a line: growth suppression of PTEN-deleted HCT116, pilot screen, cell-based, HCT116 clonal line, CellTiter-Glo (AID 824;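 active = viability at or below 27.92% in each of two runs, the all-compound median minus 4 SD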;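 also: 0% = 20 µM Hyamine control and 100% = vehicle cell control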). The note with it: 60 h, at 10 µM, stronger effect = lower value.
The nature of experiment [11]: inhibitors of the yeast RAM network, pilot screen, dse1pr::URA3 reporter, 5-FOA selection (AID 869;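 active = inhibition over a set limit, the all-compound mean plus 3 SD, in both replicate runs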;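 also: 0% = DMSO wells with no growth and 100% = 10 µM 1-NA-PP1 with full growth; RAM network block rescues cells from 5-FOA so hits raise OD615 growth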). Particulars: S. cerevisiae dse1pr::URA3 5-FOA growth, OD615, 2 d; at 10 µM; stronger effect = higher value; strain carries analog-sensitive mutant Cbk1 kinase.
Where [12] appears, read: H69AR cells + 2 uM doxorubicin, measured here: viability with 2 uM doxorubicin, stronger effect = lower value.
The mark [13] stands for this setting: H69AR cells, compound alone cytotoxicity.

`CCc1nnc(NC(=O)c2ccc(S(=O)(=O)N(CC(C)C)CC(C)C)cc2)o1`: the viability (commonly a read-out of living cells in per cent, often relative to untreated cells) was 77% (inactive) in [1], 32.9% (active) in experiment [2], 61.4% in experiment [3] (setting [12]) and 32.9% in experiment [3] (setting [13]). For the same compound, the differential viability (reversal) in [3] (H69AR cells + 2 uM doxorubicin) is -28.4% (inactive). Also, the inhibition (as a rule, the drop in the measured response relative to a control, in per cent) in experiment [4] was 3.9% (inactive); in experiment [5], 0.66% (inactive).

Consider `N#Cc1ccccc1Cn1c(=O)n(Cc2ccc(C(=O)NCc3ccco3)cc2)c(=O)c2ccccc21`, for which the viability is 73% (inactive) in experiment [1], 11% (active) in experiment [2], 19.4% in experiment [3] (setting [12]) and 11% in experiment [3] (setting [13]). Also, the differential viability (reversal) in [3] (H69AR cells + 2 uM doxorubicin) is -8.33% (inactive). Also, the inhibition was -1.82% (inactive) in experiment [4] and -7.21% (inactive) in experiment [5].

Turning to `Cc1ccc2[nH]c3c(c2c1)CN(C(=O)CN1CCN(c2cccc(C)c2C)CC1)CC3`, the results for the viability in [1], in experiment [3] (setting [12]) and in experiment [3] (setting [13]) were 79% (inactive), 37.6% and 31%, respectively. The differential viability (reversal) in experiment [3] (H69AR cells + 2 uM doxorubicin) is -6.55% (inactive). The inhibition in [4] was 0% (inactive); in [5], 4.36% (inactive).

In the case of `COc1cc2c(C#N)c(N3CCN(c4ccccc4OC)CC3)nc(N)c2c(N)n1`, the viability in experiment [1] was 110% (inactive); in experiment [2], 67.8% (inactive); in experiment [3] (setting [12]) it was 63.3%; in experiment [3] (setting [13]), 67.8%. Besides, in experiment [3] (H69AR cells + 2 uM doxorubicin), the differential viability (reversal) was 4.45% (inactive). Besides, the figures for the inhibition in experiment [4] and in experiment [5] were -0.26% (inactive) and 5.9% (inactive), respectively.

In the case of `Clc1ccc(C2=Nn3c(nnc3-c3n[nH]c4c3CCC4)SC2)cc1Cl`, the viability in experiment [1] is 102% (inactive); in experiment [2], 9% (active); in experiment [3] (setting [12]), 21.1%; in experiment [3] (setting [13]), 9%. The differential viability (reversal) in experiment [3] (H69AR cells + 2 uM doxorubicin) is -12.1% (inactive). Also, the figures for the inhibition in [4] and in [5] were -6.58% (inactive) and 6.77% (inactive), respectively.

Consider `O=C(CCCN1CCC(O)(c2ccc(Cl)cc2)CC1)c1ccc(F)cc1`, for which the viability is 79% (inactive) in [1], 84% (inactive) in experiment [2], 80.9% in experiment [3] (setting [12]) and 84% in experiment [3] (setting [13]). Besides, in [3] (H69AR cells + 2 uM doxorubicin), the differential viability (reversal) was 3.11% (inactive). Moreover, the inhibition in experiment [4] was 2.34% (inactive); in experiment [5], -3.17% (inactive).

With `CC(C)Cn1c2c(c(O)c(C(=O)Nc3ncccc3O)c1=O)CCCC2`, the results for the viability in experiment [1], in experiment [3] (setting [12]) and in [3] (setting [13]) were 91% (inactive), 63.1% and 52.4%, respectively. Further, in experiment [3] (H69AR cells + 2 uM doxorubicin), the differential viability (reversal) was -10.7% (inactive). The inhibition was -2% (inactive) in experiment [4] and -2.91% (inactive) in experiment [5].

Take `COc1cc2nc(N3CCN(C(=O)C4COc5ccccc5O4)CC3)nc(N)c2cc1OC` (centres undefined): the viability in [1] was 59% (inactive); in experiment [3] (setting [12]), 23.7%; in experiment [3] (setting [13]), 8.23%. Moreover, the differential viability (reversal) in experiment [3] (H69AR cells + 2 uM doxorubicin) was -15.4% (inactive). Further, the inhibition was -0.65% (inactive) in experiment [4] and 6.83% (inactive) in experiment [5].

As for `COc1ccccc1N1CCN(Cc2nc(N)nc(Nc3ccc(C)c(Cl)c3)n2)CC1`, the viability was 104% (inactive) in experiment [1], 65.1% in experiment [3] (setting [12]) and 38.8% in experiment [3] (setting [13]). For the same compound, the differential viability (reversal) in experiment [3] (H69AR cells + 2 uM doxorubicin) is -26.3% (inactive). Moreover, the values for the inhibition in experiment [4] and in [5] were -1.3% (inactive) and -3.28% (inactive), respectively.

In the case of `Fc1ccc(C(c2ccc(F)cc2)N2CCN(C/C=C/c3ccccc3)CC2)cc1`, the viability in experiment [1] is 89% (inactive); in experiment [2], 76.7% (inactive); in experiment [3] (setting [12]), 82.3%; in experiment [3] (setting [13]), 76.7%. In experiment [3] (H69AR cells + 2 uM doxorubicin), the differential viability (reversal) is -5.65% (inactive). Moreover, the figures for the inhibition in experiment [4] and in [5] were 3.38% (inactive) and -1.17% (inactive), respectively.

On to `COc1ccc(Cl)cc1N1CCN(CCNC(=O)Nc2ccccc2C)CC1`, for which the figures for the viability in experiment [1], in experiment [3] (setting [12]) and in experiment [3] (setting [13]) were 85% (inactive), 71.4% and 48.7%, respectively. For the same compound, the differential viability (reversal) in [3] (H69AR cells + 2 uM doxorubicin) was -22.7% (inactive). Moreover, the inhibition in experiment [4] was -4.93% (inactive); in experiment [5] it was 4.91% (inactive).

For `Cc1ccc(-c2cc(C(F)F)nc(NCC3CCCO3)n2)cc1` (centres undefined), the viability was 86% (inactive) in experiment [1]; 100% (inactive) in experiment [2]; 94.2% in experiment [3] (setting [12]); 100% in experiment [3] (setting [13]); 66.4% (inactive) in [9]; 71.6% (inactive) in experiment [10]. In experiment [3] (H69AR cells + 2 uM doxorubicin), the differential viability (reversal) was 6.21% (inactive). The values for the inhibition in [4], in [5] and in [11] were 1.56% (inactive), -5.25% (inactive) and 1.38% (inactive), respectively. Moreover, the values for the growth inhibition in experiment [6] and in experiment [7] were -12.2% (inactive) and -9% (inactive), respectively. Besides, the viability increase in [8] was 2.09% (inactive).

In the case of `O=C(Nc1ccc2nn(-c3ccccc3)nc2c1)c1ccc(Br)o1`, the viability in experiment [1] is 67.5% (inactive); in experiment [2], 9.49% (active); in experiment [3] (setting [12]), 9.78%; in experiment [3] (setting [13]), 9.49%. Further, the differential viability (reversal) in [3] (H69AR cells + 2 uM doxorubicin) is -0.29% (inactive). Moreover, the figures for the inhibition in experiment [4] and in experiment [5] were -7.43% (inactive) and -10.3% (inactive), respectively.

In the case of `Cc1cccn2c(=O)c3cc(C(=O)NC4CCCC4)c(=N)n(C4CCCC4)c3nc12`, the viability in experiment [1] is 107% (inactive); in experiment [2] it was 27.6% (active); in [3] (setting [12]), 12.1%; in experiment [3] (setting [13]), 27.6%. For the same compound, the differential viability (reversal) in experiment [3] (H69AR cells + 2 uM doxorubicin) is 15.5% (inactive). Further, the values for the inhibition in [4] and in [5] were -8.49% (inactive) and 0.81% (inactive), respectively.

As to `Oc1cccc(Nc2nc(NCC3CCCO3)c3ccccc3n2)c1` (centres undefined), the viability in experiment [1] was 73% (inactive); in experiment [2] it was 22.1% (active); in experiment [3] (setting [12]) it was 41.4%; in experiment [3] (setting [13]), 22.1%. Besides, the differential viability (reversal) in experiment [3] (H69AR cells + 2 uM doxorubicin) was -19.3% (inactive). The inhibition in experiment [4] is -5% (inactive); in experiment [5], 3.17% (inactive).

Take `CO[C@H]1C[C@@H]2CC[C@@H](C)[C@@](O)(O2)C(=O)C(=O)N2CCCC[C@H]2C(=O)O[C@H]([C@H](C)C[C@@H]2CC[C@@H](O)[C@H](OC)C2)CC(=O)[C@H](C)C=C(C)[C@@H](O)[C@@H](OC)C(=O)[C@H](C)C[C@H](C)C=CC=CC=C1C`: the viability in experiment [1] was 113% (inactive); in experiment [2] it was 67.1% (inactive); in experiment [3] (setting [12]), 65.7%; in experiment [3] (setting [13]) it was 67.1%. Besides, in experiment [3] (H69AR cells + 2 uM doxorubicin), the differential viability (reversal) was 1.46% (inactive). The inhibition is 93.6% (active) in experiment [4] and 82.2% (active) in [5].

In the case of `C(=C\c1ccccc1)/CSc1nnc(-c2ccccn2)n1Cc1ccco1`, the viability in [1] was 84% (inactive); in experiment [2] it was 21.4% (active); in experiment [3] (setting [12]) it was 68.2%; in experiment [3] (setting [13]), 21.4%. Further, the differential viability (reversal) in experiment [3] (H69AR cells + 2 uM doxorubicin) is -46.8% (inactive). Moreover, the inhibition in experiment [4] was -6.53% (inactive); in [5], -0.16% (inactive).

With `O=C(Nc1ccc2oc(Cc3ccc(Cl)cc3)nc2c1)c1cccnc1`, the viability was 103% (inactive) in experiment [1], 37.9% (active) in [2], 79.4% in [3] (setting [12]) and 37.9% in [3] (setting [13]). In addition, the differential viability (reversal) in [3] (H69AR cells + 2 uM doxorubicin) is -41.5% (inactive). Further, the results for the inhibition in experiment [4] and in experiment [5] were -1.73% (inactive) and -0.55% (inactive), respectively.

For `O=C(O)c1cc(O)c2c(c1)C(=O)c1cccc(O)c1C2=O`, the viability is 87% (inactive) in [1], 76.9% (inactive) in [2], 91.4% in experiment [3] (setting [12]) and 76.9% in experiment [3] (setting [13]). In addition, the differential viability (reversal) in experiment [3] (H69AR cells + 2 uM doxorubicin) was -14.5% (inactive). Also, the inhibition in experiment [4] was -4.42% (inactive); in experiment [5], 1.83% (inactive).

These data come from PubChem BioAssay.
